Screens from PubChem BioAssay.
This is a sample that favours compounds with a hit; in the whole collection about 4.6% have one here.
Vaccinia Venus: vaccinia inhibition (Venus reporter); Vaccinia virus Venus reporter expression, fluorescence; Potency, µM (doses to about 36.5 µM), for the others: at the top dose activity change, negative = inhibition, most hits filed as inhibitors; 0.46% of 330,000 active; calls by dose curve; tested in A549 cells; note: nearly all actives have a fitted effect of over 30% in size
LASV entry inh: blocks Lassa virus binding to or entry into cells. Lassa virus pseudotype entry inhibition, cell reporter. AID 540256. Potency, µM (highest dose often 37.9 µM), inactives show at the highest dose activity change, negative = inhibition, most hits filed as inhibitors. 1.2% of 300,000 active; calls by dose curve; tested in HEK293 cells; note: nearly all actives have a fitted effect of over 50% in size
HCV inhibitor: inhibitors of hepatitis C virus infection; 3.4% of 340,000 active; Huh7.5.1 HCVcc-Cre infection, luciferase reporter, 44 h; AID 651820; Potency, µM (series often up to 41.8 µM), inactives show at the top dose activity change, negative = inhibition, usual class: inhibitors; active = well fitted inhibition curve with a large enough effect; inconclusive = small, poorly fitted or top-dose-only effect, or another doubt; inactive = no such curve, though single readings can be large or run the other way
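HCVcc-Cre virus at an moi near 0.5 was added right after compound to cells cultured 4 h from seeding (1,000 cells/well). Luciferase activity was determined 44 h later, 15 min after substrate addition at RT.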
MARV entry inh: blocks Marburg virus binding to or entry into cells. Potency, µM (doses to about 37.8 µM), for the others: top-dose activity change, negative = inhibition, most hits filed as inhibitors. Marburg virus pseudotyped entry inhibition, cell reporter. 1.8% of 300,000 active; calls by dose curve; tested in HEK293 cells
Vaccinia mCherry: vaccinia inhibition (mCherry reporter); Potency, µM (titrated, usually from 36.5 µM), for the others: top-dose activity change, negative = inhibition, usual class: inhibitors; 0.63% of 310,000 active; Vaccinia virus mCherry reporter infection, fluorescence; AID 720579; calls by dose curve; tested in A549 cells; note: nearly all actives have a fitted effect of over 35% in size
Starred values were filed as active, the others as inactive; [ ] = dose if it differs, or a comment. % is set by controls: 0 for no effect and ±100 for the full control effect; potency is the fitted concentration of half-maximal effect.

For COc1cc(NC(=O)c2ccccc2Cl)ccc1NC(=O)c1ccco1 the results were Vaccinia Venus inconclusive, LASV entry inh -22.6%, HCV inhibitor -41.0%, MARV entry inh 19.2% and Vaccinia mCherry 14.1µM*.
For O=C1CCC(C(=O)OCC(=O)Nc2cc(Cl)ccc2F)=NN1 the results were Vaccinia Venus 1.4%, LASV entry inh 1.1%, HCV inhibitor 7.0%, MARV entry inh -2.9% and Vaccinia mCherry -7.6%.
`CCn1c(-c2cccc(OC)c2)nc2cc(NC(C)=O)cc(C(=O)N(C)CC3COCCO3)c21` (configuration not stated) gave Vaccinia Venus 0.0% and Vaccinia mCherry -2.7%.
`O=C(OCc1ccc(F)cc1)c1ccc2c(c1)-c1ccccc1C2=O` gave Vaccinia Venus -19.4%, LASV entry inh 1.12µM*, HCV inhibitor -29.5% and MARV entry inh -3.0%.
For CCCSc1ccc(-c2nn(-c3ccccc3)cc2/C=C(/C#N)C(=O)N2CCOCC2)cc1 the results were Vaccinia Venus -21.4%, LASV entry inh inconclusive, HCV inhibitor inconclusive, MARV entry inh 7.08µM* and Vaccinia mCherry -26.4%.
COCCn1c(C)cc(C(=O)CSc2nnc3ccccn23)c1C was read as Vaccinia Venus -12.8%, HCV inhibitor 8.7% and Vaccinia mCherry -12.9%.
For Cc1[nH]c2ccccc2c1/C=C/c1ccc2ccccc2n1 the results were Vaccinia Venus 53.6% and Vaccinia mCherry -13.8%.
CCOC(=O)/C(=C\c1ccc(N2CCC(c3ccccc3)=N2)cc1)C(C)=O was read as Vaccinia Venus 0.7%, LASV entry inh 7.94µM*, HCV inhibitor -8.8%, MARV entry inh 2.82µM* and Vaccinia mCherry -9.9%.
O=S(=O)(NCC(c1ccco1)S(=O)(=O)c1cccs1)c1ccc(F)c(C(F)(F)F)c1 (configuration not stated) was read as Vaccinia Venus -21.6%, LASV entry inh -0.4%[46.1 µM] and Vaccinia mCherry -20.9%.
For O=C1c2ccccc2C(O)(C2N=CC=N2)N1CCc1ccccc1 (configuration not stated) the results were MARV entry inh 10.3%.
Screening COc1ccccc1-c1ccnc(-n2ncc(C(=O)NCCc3cccnc3)c2C)n1 returned Vaccinia Venus 3.9% and Vaccinia mCherry -12.4%.
CCOc1ccc(CNC(=O)c2ccc3nc(C(C)C)oc3c2)cc1 was read as Vaccinia Venus -8.4%, LASV entry inh -28.8%[46.1 µM] and Vaccinia mCherry inactive.
Screening COc1ccc(CNC(=O)CC2C[C@H](C(=O)N3CCOCC3)[C@@]3(CCC4CCCC4)c4[nH]c5ccccc5c4CCN3C2=O)cc1OC (some centres not stated) returned Vaccinia Venus -13.3%, HCV inhibitor 7.94µM* and Vaccinia mCherry -10.2%.
CCOc1cc(CN2CCN(S(=O)(=O)Cc3ccccc3)CC2)ccc1OC was read as Vaccinia Venus 3.3%, LASV entry inh inconclusive, HCV inhibitor inconclusive, MARV entry inh inconclusive and Vaccinia mCherry -4.4%.
`O=[N+]([O-])c1cccc(Cl)c1NCCNc1ncc(C(F)(F)F)cc1Cl` gave Vaccinia Venus -18.1%, LASV entry inh -18.6%, HCV inhibitor -24.8%, MARV entry inh inconclusive and Vaccinia mCherry -25.5%.
Screening N#CCCn1cc(/C=N/NC(N)=S)c(-c2ccc(-c3ccccc3)cc2)n1 returned HCV inhibitor 11.2µM*.
`Cc1ccc(NC(=O)N2CCC(CN3CCC(C)CC3)CC2)cc1F` gave Vaccinia Venus -6.8%, LASV entry inh -0.9%[46.1 µM] and Vaccinia mCherry -9.7%.
Screening O=C(NNC(=O)c1ccccc1OCc1ccccc1)c1ccccc1F returned Vaccinia Venus 4.2%, LASV entry inh -5.5%[46.1 µM], HCV inhibitor -25.9%, MARV entry inh -18.2%[46.1 µM] and Vaccinia mCherry inactive.
`Cc1cc(C)c(-n2c(SCCS(=O)(=O)c3ccc(F)cc3)n[nH]c2=O)c(C)c1` gave Vaccinia Venus 2.82µM*, LASV entry inh inconclusive, HCV inhibitor -14.7%, MARV entry inh inconclusive and Vaccinia mCherry 2µM*.
`CC(C)(C)NC(=O)C(c1ccc(O)cc1)N(C(=O)CCC(=O)Nc1nccs1)c1ccc(F)cc1` (configuration not stated) gave Vaccinia Venus -9.1%, LASV entry inh inconclusive, HCV inhibitor 12.3%, MARV entry inh 2.24µM* and Vaccinia mCherry -0.9%.
For COc1cccc([C@@H]2Oc3ccc(Br)cc3C(=O)[C@@H]2OC(=O)Nc2cc(OC)c(OC)c(OC)c2)c1 the results were MARV entry inh 5.2%[14.2 µM].
Nc1ccccc1-c1ccc([N+](=O)[O-])cc1 was read as Vaccinia Venus -20.0%, LASV entry inh inconclusive, HCV inhibitor -23.0%, MARV entry inh 5.62µM* and Vaccinia mCherry inconclusive.
Screening CCN1C(=O)[C@H]2[C@H]3CN=C(SCc4ccc(C)cc4)N3[C@@](Cc3ccccc3)(C(=O)OC)[C@H]2C1=O returned Vaccinia Venus -20.9%, HCV inhibitor 0.316µM* and Vaccinia mCherry inactive.
CN(C(=O)c1ccc(Oc2ccc([N+](=O)[O-])cc2)cc1)C1CCCCC1 was read as HCV inhibitor 12.6µM*.
For Cc1ccc(NC(=O)CN(C)S(=O)(=O)c2ccc3c(c2)n(C)c(=O)c(=O)n3C)cc1F the results were Vaccinia Venus -2.8%, LASV entry inh 4.1%[46.1 µM], MARV entry inh 5.0%[46.1 µM] and Vaccinia mCherry -14.2%.
Screening CO/N=C/C(C#N)=C/c1cc(C(=O)c2ccccc2)cn1C returned Vaccinia Venus -9.0%, LASV entry inh inconclusive, HCV inhibitor 10µM*, MARV entry inh inconclusive and Vaccinia mCherry -20.3%.
`COc1cc(NC(=O)Cn2c(=O)oc3cc(S(=O)(=O)N4CCCCCC4)ccc32)cc(OC)c1` gave Vaccinia Venus -25.5%, LASV entry inh -23.9%[46.1 µM] and Vaccinia mCherry -29.7%.
`O=C(C1CCC(Cn2c(=O)c3sccc3n(Cc3cccc(F)c3)c2=O)CC1)N1CCOCC1` (configuration not stated) gave Vaccinia Venus -4.5%, LASV entry inh -17.3%[46.1 µM] and Vaccinia mCherry -7.6%.
CN1C(=O)/C(=C/c2ccc(C(F)(F)F)cc2)Sc2ccc(C(=O)N3CCN(c4ccccn4)CC3)cc21 was read as Vaccinia Venus -27.6%, LASV entry inh 20.7%[46.1 µM], HCV inhibitor 14.1µM*, MARV entry inh inconclusive and Vaccinia mCherry -29.6%.
`O=[N+]([O-])c1cccnc1N1CCC(c2cc(-c3ccc(Cl)cc3)n[nH]2)CC1` gave Vaccinia Venus -21.3%, LASV entry inh inconclusive, HCV inhibitor 10µM*, MARV entry inh inconclusive and Vaccinia mCherry -24.2%.
`Cc1ccc(C(=O)Nc2ccccc2C(=O)Nc2ccccn2)cc1Cl` gave Vaccinia Venus -9.9%, LASV entry inh 2.9%, HCV inhibitor inconclusive, MARV entry inh 12.6µM* and Vaccinia mCherry -8.7%.
COCc1c(C(=O)OCc2nc(N)nc(Nc3ccccc3C)n2)oc2ccccc12 was read as LASV entry inh inconclusive, HCV inhibitor inconclusive and MARV entry inh 23.1µM*.
For CC[C@H](C)[C@@H]1NC(=O)CNC(=O)c2csc(n2)[C@H](C(C)(C)O)OC(=O)C(C)(C)[C@H](CCCC(C)(Cl)Cl)OC(=O)c2csc1n2 the results were Vaccinia Venus 6.31µM* and Vaccinia mCherry 5.62µM*.
